Z-score data for 107 compounds are collected here from PubChem BioAssay AID504770 (ICCB-Longwood Screening Facility, Harvard Medical School, 2011).

In all, about 130,000 compounds went through this assay and about 350 (0.27%) were called active. This is one part of a sample in which actives are shown more often than they occur. Unmarked numbers belong to inactive results. No stated cut-off is given here; in the data, active means z-score below about -2 (passing the limit was not always enough); inactive means the rest.

This test can be described thus: PubChem AID 504770. Particulars: E. coli YBA685 rctB-dependent plasmid, OD600 growth, 3 h; active compounds read low.
On to `Cn1cc(NC(=O)N2CCc3ccccc3C2)c2ccccc21`, for which the z-score is 0.5.

On to `COC(=O)CN1C(=O)C(C)(C)Oc2ccc(C(=O)Nc3cccc(OC)c3)cc21`, for which the z-score was -0.45.

For the compound `c1ccc(-n2nnnc2Sc2nc(C3CC3)n(-c3ccccc3)n2)cc1`, the z-score is 0.25.

For the compound `COc1ccc(/C=N/NC(=O)c2ccccc2)cc1OC`, the z-score was 0.85.

Regarding `COc1ccc(NC(=O)C(=S)N2CCCCC2)cc1`, the z-score is -0.45.

Take `COc1ccc(CN2CN(C(C)C)CSC2=S)cc1`: the z-score was -1.55.

For `CCc1ccc(CCC(=O)O)cc1`, the z-score is 0.8.

For the compound `Cc1cc(/C=C2\C(=O)NC(=S)N(c3ccccc3F)C2=O)c(C)n1-c1ccc(Cl)c(C(=O)O)c1`, the z-score is -0.8.

In the case of `CCS(=O)(=O)c1ccc2c(c1)N1CCS(=O)(=O)N=C1O2`, the z-score was 0.9.

With `CCC(=O)N1CCc2cc(Br)cc(S(=O)(=O)NCCN3CCN(c4ccccc4F)CC3)c21`, the z-score is -0.85.

On to `C=CCN(CC=C)C(=O)COc1ncnc2sccc12`, for which the z-score was -0.3.

For `Cc1nc(S(=O)(=O)NCc2ccc(-c3cccs3)cc2)cn1C`, the z-score was -0.2.

Consider `COC(=O)c1cc2occc2n1Cc1ccc(C)cc1`, for which the z-score is 0.3.

`Cc1ccccc1C(=O)N(CC#N)CC#N`: the z-score is -0.6.

Take `O=C1CCC(C2CCC(=O)CC2)CC1`: the z-score is -0.55.

In the case of `O=C1CC2(CCN(C(=O)Cc3ccccc3)CC2)Oc2ccccc21`, the z-score was 2.85.

Turning to `Cc1ccc(Cn2c(=O)c3ccccc3n3c(SCC4CCCO4)nnc23)cc1` (configuration not stated), the z-score is -0.7.

Consider `CC(C)c1c(O)c2ccccc2[nH]c1=O`, for which the z-score was -0.4.

Consider `CC(N)C(=O)Nc1ccc2c(c1)Cc1ccccc1-2` (configuration not stated), for which the z-score is -1.1.

In the case of `O=C1NC(=Nc2ccc(O)cc2)S/C1=C\c1ccc(C(=O)O)cc1`, the z-score was -0.6.

Consider `COc1cccc(/C=N/NC(=O)Cc2ccccc2)c1`, for which the z-score was -0.6.

Regarding `O=S1(=O)CC(S(=O)(=O)c2ccccc2)C(S(=O)(=O)c2ccccc2)C1` (configuration not stated), the z-score is 1.15.

On to `COc1ccc2c(CC(=O)OCc3cc(Cl)c4c(c3)OCCCO4)coc2c1`, for which the z-score was -0.55.

For `COC(=O)c1sc(=S)n(-c2ccc(C)cc2)c1N`, the z-score was 0.95.

`Cc1cc(C(=O)OCC(=O)N2C(C)CCCC2C)c2ccccc2n1` (configuration not stated): the z-score was 0.05.

For the compound `S=C(Nc1ccccc1)NC1CC2CCCC(C1)N2C1CC1` (configuration not stated), the z-score was -0.5.

`Cc1ccccc1NC(=O)NC(=O)CC#N`: the z-score is 0.45.

Regarding `CCOc1ccc(NCc2nc3ccccc3n2C)cc1`, the z-score was 0.75.

As for `CC1CC(C)CN(C(=O)COC(=O)c2cccnc2Nc2ccccc2F)C1` (configuration not stated), the z-score was 0.1.

With `Cc1ccc2oc(-c3ccccc3C)nc2c1`, the z-score was 1.9.

With `CCn1c(SCC(=O)Nc2ccc3c(c2)OCCCO3)nc2cc(S(N)(=O)=O)ccc21`, the z-score is 2.15.

For the compound `Cc1c(C(=O)NCc2ccc(OC(C)C)cc2)oc2ccc3c(c12)C=CC(C)(C)O3`, the z-score is 0.85.

Take `CN1CCN(c2nc(C34CC5CC(CC(C5)C3)C4)cs2)CC1`: the z-score is 0.45.

Turning to `Cc1ccccc1C(=O)CC#N`, the z-score is -3.2 (active).

For the compound `CCN1CCN(c2ccc(NC(=O)[C@H](Cc3ccccc3)N3Cc4ccccc4C3=O)cc2)CC1`, the z-score is 1.2.

`S=C1SCN(CCN2CCOCC2)CN1Cc1ccccc1`: the z-score is -2.95 (active).

Consider `CCC1(C)NC(=O)N(NC(=O)c2ccc(S(=O)(=O)N3CCCC3)cc2)C1=O` (configuration not stated), for which the z-score was 0.95.

On to `COC(F)(C(=O)N1CCOCC1)C(F)(F)F` (configuration not stated), for which the z-score is -0.4.

With `CCCOc1ccc(NC(=O)CC2SC(N)=NC2=O)cc1` (configuration not stated), the z-score was -1.1.

As for `N#CC1=CN(Cc2ccccc2)C=C(/C=N/Nc2ccc(F)cc2)C1`, the z-score is -0.9.

For `O=C1CCCC2=C1C(c1ccccn1)C1=C(CCCC1=O)O2`, the z-score is -2.45 (active).

As for `N#CC(c1ccc(F)cc1)N1CCOCC1` (configuration not stated), the z-score is -1.05.

Regarding `COc1ccc(C2C(C#N)(C#N)C2(C#N)C#N)cc1`, the z-score was 0.05.

`CN(C(=O)Cn1nc(C(F)(F)F)c2c1CCC2)C1CCCCC1`: the z-score is -0.25.

Consider `CCCc1cc(=O)oc2c1c(C)nn2C`, for which the z-score is 0.15.

Consider `Cc1ccccc1NC(=O)CSC(=O)c1ccccc1`, for which the z-score was 0.6.

In the case of `CSc1nc(=O)n(Cc2ccccn2)c2c1CCC2`, the z-score was -0.15.

Consider `O=C1Nc2ccccc2C1=Nc1cccc(C(F)(F)F)c1`, for which the z-score is -1.05.

Take `Cc1cnc(NC(=O)CSc2nc3sc4c(c3c(=O)n2C)CCCC4)s1`: the z-score was -1.2.

In the case of `O=C(Cn1nnc(-c2ccccc2)n1)NC(=O)NCc1ccccc1`, the z-score was -0.5.

With `CC1Cc2cc(S(=O)(=O)NCCC(=O)Nc3ccc(F)cc3F)ccc2N1C(=O)C1CC1` (configuration not stated), the z-score was -0.8.

For the compound `CNS(=O)(=O)c1ccc2[nH]c(=O)cc(C)c2c1`, the z-score was 0.45.

For `CCN(CC)S(=O)(=O)c1ccc(C(=O)NCCn2c(C)cc3ccccc32)cc1`, the z-score is 0.65.

Turning to `c1ccc(CNCc2ccc3c(c2)OCO3)cc1`, the z-score is -1.25.

In the case of `O=C(COc1ccc(Cl)cc1)Nc1c(-c2ccc(F)cc2)nc2ccccn12`, the z-score is -0.15.

For the compound `Cc1ccc(NC(=O)c2ccc3nc(N4CCOCC4)sc3c2)cc1`, the z-score was -1.3.

As for `COc1ccccc1-c1nnc(C2CCN(S(=O)(=O)c3ccc(C)cc3)CC2)o1`, the z-score was 0.85.

In the case of `O=S1(=O)CCN(Cc2cc(F)cc3c2OCOC3)CC1`, the z-score was 0.35.

For the compound `Cc1ccc(Cn2ccsc2=NC(=O)COC(=O)Cn2c(C)csc2=O)cc1`, the z-score was -3.3 (active).

For `CCOc1ccc(/C=c2/sc3nnc(-c4ccccc4C)n3c2=O)cc1`, the z-score is -0.2.

Consider `COc1cc(OC)c(C(=O)OCC(=O)N(C)C2CCCCC2)cc1OC`, for which the z-score is 0.65.

With `Cc1nnsc1C(=O)NC(=O)c1ccccc1O`, the z-score is 0.45.

`Cc1nc(/N=C(/N)NC(=O)c2ccccc2)nc2ccccc12`: the z-score is 0.6.

As to `O=C(Nc1ccccc1)C1CCN(C(=O)c2cccs2)CC1`, the z-score was 0.15.

In the case of `CC(Sc1nc(N)nc(N)n1)C(=O)NC1(C#N)CCCCC1` (configuration not stated), the z-score was -0.4.

As for `CCc1n[nH]c(=O)c2cc3sccc3n12`, the z-score is -0.2.

With `Cc1ccccc1C(CC(=O)O)N1Cc2ccccc2C1=O` (configuration not stated), the z-score is -0.8.

On to `CCOc1ncccc1C(=O)Nc1ccc2c(c1)OCCO2`, for which the z-score is -0.25.

As to `C=CCN(C(=O)C1CCCC1)c1nc2c(s1)CCCC2`, the z-score was -1.05.

As for `COC(=O)N/N=C/c1c[n+]([O-])c2ccccc2[n+]1[O-]`, the z-score is -3.7 (active).

As for `O=C(CSC1=NCCS1)Nc1cc(C(F)(F)F)ccc1Cl`, the z-score is -0.55.

For the compound `CC(C)N1CCC(=O)N(c2ccccc2Cl)C1=O`, the z-score is 0.25.

On to `CC1CC(C)CN(c2ncnc3scc(-c4ccccc4)c23)C1` (configuration not stated), for which the z-score is -0.7.

For `Cc1cc(C)c(C)c(OCC(=O)N(Cc2nc(-c3ccccc3)no2)C2CCCCC2)c1`, the z-score was -0.5.

For the compound `O=C(NC1CCCC1)c1cc(-c2ccc(Br)cc2)on1`, the z-score was -2.5 (active).

With `Cn1nc(SCC(=O)N2c3ccccc3CCc3ccccc32)sc1=S`, the z-score was -0.4.

Consider `C[N+]1(CC(O)COc2ccccc2F)CCOCC1` (configuration not stated), for which the z-score was 0.45.

Consider `NS(=O)(=O)c1cc(OCC(F)(F)F)ccc1OCC(F)(F)F`, for which the z-score is -0.85.

On to `O=C(OCN1C(=O)c2ccccc2C1=O)c1ccccc1O`, for which the z-score was 0.65.

`Cc1onc(-c2c(Cl)cccc2Cl)c1/C=N/O`: the z-score is -0.4.

On to `CC(=O)NCc1ccc(C(=O)COC(=O)c2cc(-c3ccccc3)nn2-c2ccccc2)o1`, for which the z-score was 0.5.

Take `COc1ccc(NS(=O)(=O)N(C)C)cn1`: the z-score is 0.3.

For `O=C(CC(NCc1ccco1)C(=O)O)Nc1cccc(C(F)(F)F)c1` (configuration not stated), the z-score is 1.45.

Regarding `COc1ccc2oc(=O)c(C(=O)NC(C)(C)C)cc2c1`, the z-score was -0.45.

For `Clc1ccc2c(Sc3nncn3-c3ccccc3)ccnc2c1`, the z-score was 0.2.

As to `O=C(NC1CCCC1)c1cc(-c2ccccc2)on1`, the z-score was 0.55.

Take `CCOc1ncccc1C(=O)OCC(=O)N1C(C)CCCC1C` (configuration not stated): the z-score is -5.9 (active).

In the case of `O=c1cc(O)nc2ccccn12`, the z-score was 1.45.

Turning to `CCOc1ccc(N=C2CSC(=O)N2)cc1`, the z-score is -0.95.

Consider `Cc1ccccc1Oc1ccc(S(=O)(=O)N2CC(C)OC(C)C2)cc1` (configuration not stated), for which the z-score was 0.7.

Take `CCCCn1c2nc3ccccc3nc2c2c(N)ncnc21`: the z-score is 0.2.

Turning to `Cc1ccc2c(c1)c1c(n2CC(O)CN2CCCCC2)C(=O)CCC1` (configuration not stated), the z-score was -0.35.

As for `CCOC(=O)CN1C=NS(=O)(=O)c2ccccc21`, the z-score was 0.4.

Consider `O=C1C=CC(=O)N1c1ccc(Br)cc1`, for which the z-score was 0.05.

In the case of `O=c1[nH]nc2ccccn12`, the z-score was 1.

Consider `CC(=O)Oc1ccc2c(=O)c(-c3ccccc3)coc2c1C`, for which the z-score was 0.9.

With `COc1cc(CNc2ccc3[nH]c(=O)[nH]c3c2)ccc1OCC(N)=O`, the z-score is 1.6.

Consider `CC(=O)Nc1ccc(N2C(=O)C=CC2=O)cc1`, for which the z-score is -2.5 (active).

For the compound `COCCn1c(C)cc(C(=O)COC(=O)Cn2c(C)csc2=O)c1C`, the z-score is -0.2.

With `O=C(COC(=O)/C=C/c1cn(-c2ccccc2)nc1-c1ccccc1)NC1CC1`, the z-score is -2.45.

Consider `N#CC1(C#N)C(c2ccc(Cl)c(Cl)c2)C1(C#N)C#N`, for which the z-score is -6.85 (active).

With `CCCCn1c2ccccc2c2nc3ccccc3nc21`, the z-score is 0.05.

On to `COC(=O)C(C)N(C#N)c1nc(N(C)C)nc(N(C)C)n1` (configuration not stated), for which the z-score was -0.3.

For `CN1CCCc2cc(-c3ccnc4ccccc34)ccc21`, the z-score was 0.35.

For `Cc1cc(C(=O)Oc2ccc(C(=O)c3ccc(F)cc3)cc2)on1`, the z-score was -0.2.

Take `CN1/C(=C\C(=O)COC(=O)C(C)(C)C)C(C)(C)c2ccccc21`: the z-score was -0.4.

Consider `Cc1cc(C(=O)COC(=O)C2CC2C)c(C)n1-c1cccc(S(=O)(=O)N2CCOCC2)c1` (configuration not stated), for which the z-score is -0.5.
